Screens as filed in PubChem.
Only some compounds are listed: those with a hit (about 2.4% of all), similar ones and a draw of the others.
CRFR2-BP antag – antagonists of CRF-binding protein/CRF-R2 receptor complex | AID 588475 | HEK293 CRF-R2/CRF-BP, CRF-induced calcium fluorescence | 350,000 tested, 0.59% active | inhibition, % at 11.8 µM;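 active = inhibition of the ligand-induced calcium signal above about 50% at the single tested concentration, limit read from the data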
ANO1 activ – activates or potentiates the mouse TMEM16A chloride channel; Q8BHY3; HEK293 TMEM16A/YFP-H148Q/I152L, iodide quench fluorescence; active compounds read low; B-score at 10 µM; 340,000 tested, 0.3% active;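 active = fluorescence-ratio B-score plate-corrected deviation score at least 3 library SD below zero, with starting fluorescence score within 5 deviations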;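 also: channel opened by trigger with iodide after compound preincubation; score built on the fluorescence ratio of max minus min over baseline; more negative score means more quench and so TMEM16A activation or potentiation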
ANO1 block – inhibitors of mouse TMEM16A calcium-activated chloride channel. HEK293 TMEM16A/YFP iodide influx fluorescence, ionomycin. normalized B-score (activity score, 25-100; higher = stronger inhibition) at 10 µM. 310,000 tested, 1.2% active;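 active = ratio plate-corrected score three or more library SD toward inhibition, starting fluorescence score within five deviations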;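 also: score derived from kinetic fluorescence span divided by baseline fluorescence per well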
RTF Ca sens inh – cardiac RTF calcium desensitization; IANBD-labeled cardiac RTF, Ca2+ fluorescence; inhibition, % at 7.15 µM; 340,000 tested, 0.12% active; AID 493244;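 active = inhibition above the mean inhibition of all tested compounds plus 3 SD, cut at about 17% in these data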;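 also: assay run at fixed EC70 calcium of 1.6 mM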
RTF Ca sens act – cardiac RTF calcium sensitization; activation, % at 7.2 µM; P19429+P45379; IANBD-labeled TnC RTF fluorescence at EC20 calcium; 0% EC20 calcium, 100% full calcium; 340,000 tested, 0.24% active; AID 493008;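 active = activation above the mean over all tested compounds plus 3 SD, cut at about 30% in these data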;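 also: rise in fluorescence read as greater calcium sensitivity of cardiac thin filaments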
CRFBP-R2 agonist – agonists of human CRF-binding protein/CRF-R2 receptor complex; 350,000 tested, 0.46% active; HEK293 CRF-R2/CRF-BP, calcium dye fluorescence (FLIPR); percent of saturating CRF peptide response; activation, % at 13.2 µM; AID 588473;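 active = activation of at least 50%, plus an integration ratio under a set limit after plate pattern correction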;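 also: plate controls were neutral control wells without compound for no effect and CRF at EC100 for full effect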
Active calls of the source: *.

Screening COc1cccc(CNC(=O)c2cc(=O)[nH]c3ccc(S(=O)(=O)N4CCOCC4)cc23)c1 returned CRFR2-BP antag 8, ANO1 activ inactive, RTF Ca sens inh -4, RTF Ca sens act -4 and CRFBP-R2 agonist -1.
Screening Cc1ccc(S(=O)(=O)/N=C2/NC(=O)/C(=C\c3ccccc3)S2)cc1 returned CRFR2-BP antag 15, ANO1 activ inactive, RTF Ca sens inh 0, RTF Ca sens act -2 and CRFBP-R2 agonist -1.
`O=C(CCl)Nc1ccccc1Sc1ccc(Cl)cc1` gave CRFR2-BP antag 67*, ANO1 activ inactive, ANO1 block inactive, RTF Ca sens inh -6, RTF Ca sens act 9 and CRFBP-R2 agonist 1.
Screening COc1cccc(NC(=O)C(C)Sc2nnc(C3CC3)n2C2CC2)c1 (stereo not drawn) returned CRFR2-BP antag 9, ANO1 activ -32*, RTF Ca sens inh 2, RTF Ca sens act 1 and CRFBP-R2 agonist 0.
For COc1ccc(-c2nnc3ccc(SCC(=O)NCc4ccco4)nn23)cc1 the results were CRFR2-BP antag -11, ANO1 activ inactive, ANO1 block inactive, RTF Ca sens inh -6, RTF Ca sens act -5 and CRFBP-R2 agonist 0.
For Fc1ccc(Br)cc1C1C=C(c2ccc(Br)s2)Nc2ncnn21 (stereo not drawn) the results were CRFR2-BP antag 1, ANO1 activ inactive, ANO1 block inactive, RTF Ca sens inh -69, RTF Ca sens act 73* and CRFBP-R2 agonist 29.
Screening C[n+]1c2n(c3ccccc31)N=C(c1cc(C(C)(C)C)c(O)c(C(C)(C)C)c1)CS2 returned CRFR2-BP antag -44, ANO1 activ inactive, ANO1 block 100*, RTF Ca sens inh -3, RTF Ca sens act 2 and CRFBP-R2 agonist 4.
For O=C(Cn1cc([N+](=O)[O-])ccc1=O)NCc1ccc(Cl)cc1Cl the results were CRFR2-BP antag 0, ANO1 activ inactive, ANO1 block inactive, RTF Ca sens inh -14, RTF Ca sens act 3 and CRFBP-R2 agonist 0.
For CN1C(=CC=C2C=C(I)C(=O)C(I)=C2)C(C)(C)c2ccccc21 the results were CRFR2-BP antag 5, ANO1 activ inactive, RTF Ca sens inh -33, RTF Ca sens act 92* and CRFBP-R2 agonist 16.
For O=C(c1cccc(S(=O)(=O)N2CCN(c3ccccc3)CC2)c1)N1CCCC(C(F)(F)F)C1 (stereo not drawn) the results were CRFR2-BP antag -3, ANO1 activ inactive, ANO1 block 25*, RTF Ca sens inh -6, RTF Ca sens act -13 and CRFBP-R2 agonist 0.
Screening O=C(NC(=S)N1CCN(c2ccc(F)cc2)CC1)C12CC3CC(CC(C3)C1)C2 returned CRFR2-BP antag -81, ANO1 activ -5.4*, ANO1 block inactive, RTF Ca sens inh 5, RTF Ca sens act 0 and CRFBP-R2 agonist 4.
`O=C(c1ccc([N+](=O)[O-])cc1)N(Cc1ccc(Cl)cc1Cl)N1C(=O)CCCC1=O` gave CRFR2-BP antag -103, ANO1 activ inactive, ANO1 block inactive, RTF Ca sens inh -5, RTF Ca sens act 3 and CRFBP-R2 agonist 53*.
Screening Cc1ccc(F)cc1CNC(=O)c1cc(COc2ccc3ncccc3c2)on1 returned CRFR2-BP antag -33, ANO1 activ inactive, ANO1 block inactive and CRFBP-R2 agonist 5.
For CCCCn1c(N)c(N(CCOC)C(=O)CCCc2nc3ccccc3c(=O)[nH]2)c(=O)[nH]c1=O the results were CRFR2-BP antag -9, ANO1 activ inactive, ANO1 block inactive, RTF Ca sens inh 1, RTF Ca sens act 2 and CRFBP-R2 agonist 1.
For O=C(c1cc(C2CC2)nc2ccccc12)N1N=C(C(F)F)CC1(O)C(F)F (stereo not drawn) the results were CRFR2-BP antag -16, ANO1 activ inactive, ANO1 block inactive, RTF Ca sens inh 0, RTF Ca sens act 2 and CRFBP-R2 agonist 1.
`O=C(Cn1cnc2c(nnn2-c2ccc(F)cc2)c1=O)N1CCCC1` gave CRFR2-BP antag 4, ANO1 activ inactive, ANO1 block inactive, RTF Ca sens inh 0, RTF Ca sens act 1 and CRFBP-R2 agonist -2.
Screening COc1ccc(C2CC(C(F)(F)F)n3nc(CO)c(Cl)c3N2)cc1OC (stereo not drawn) returned CRFR2-BP antag 7, ANO1 activ -14*, ANO1 block inactive, RTF Ca sens inh -2, RTF Ca sens act 1 and CRFBP-R2 agonist -1.
